Laboratory results published in PubChem BioAssay AID2100 (National Center for Advancing Translational Sciences (NCATS), 2009).
Out of some 300,000 compounds screened, about 1,200 (0.4%) were called active. Another 3% or so got no clear call; they are omitted. Calls follow the shape of the dose curve; as a rule, active = well fitted inhibition curve with a large enough effect; inconclusive = small, poorly fitted or top-dose-only effect, or another doubt; inactive = no such curve, though single readings can be large or run the other way. The full list was thinned out, with actives kept by preference.

Target: Lysosomal alpha-glucosidase (Homo sapiens) (UniProt P10253)
Assay: qHTS Assay for Inhibitors and Activators of Human alpha-Glucosidase Cleavage of Glycogen;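 also: the screen sought inhibitors and activators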;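 as to activity change, negative = inhibition: 0% = full enzyme reaction and -100% = no-enzyme basal signal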
Conditions: recombinant GAA, glycogen substrate, Amplex Red glucose oxidase fluorescence; series mostly up to 76.3 µM; activity change, negative = inhibition: at the top concentration
From the text: NIH Chemical Genomics Center [NCGC] NIH Molecular Libraries Probe Production Centers Network [MLPCN] MLPCN Grant: R03 MH084841-01 Assay Submitter (PI): Wei Zheng NCGC Assay Overview: Alpha-glucosidase is responsible for the hydrolysis of terminal, non-reducing 1,4-linked alpha-D-glucose residues, which releases alpha-D-glucose. It is a lysosomal hydrolase that is required for the degradation of a small percentage (1-3%) of cellular glycogen in humans. Deficiency of this enzyme results in glycogen-storage disease type II (GSDII), also referred to as Pompe disease, an autosomal recessive disorder. Structurally normal glycogen is accumulated in the lysosomes and cytoplasm in affected patients, primarily in muscle tissues. Excessive glycogen storage within lysosomes may interrupt normal functioning of other organelles and leads to cellular injury. In turn, this leads to enlargement and dysfunction of the entire organ involved (eg: cardiomyopathy and muscle weakness). It has been reported that the improper folding and trafficking of alpha-glucosidase resulting from genetic mutations may account for a significant number of Pompe patients. […] We optimized this alpha-glucosidase assay in 1536-well plate format for identification of novel small molecule inhibitors or activators with structures other than the sugar analogs in order to develop new pharmacological chaperones. Previous assays of alpha-Glucosidase have utilized a non-natural fluorescent substrate to probe enzyme activity. The present assay measures enzyme activity on glycogen using a coupled-assay system to glucose oxidase.
NCGC Assay Protocol Summary: This is an enzyme assay using glycogen from bovine liver (Sigma catalog #: G0885) as the substrate and recombinant human alpha-glucosidase as the enzyme preparation. Upon hydrolysis of the substrate, the glucose product can be detected using the Amplex Red Glucose Oxidase Assay Kit (Invitrogen catalog #: A22189). The product of this reaction can be read with a fluorescence plate reader with an excitation at 573 nm and an emission at 610 nm. Data were normalized to the controls for basal activity (without enzyme) and 100% activity (with enzyme). The AC50 values were determined from concentration-response data modeled with the standard Hill equation. Assay buffer for enzyme reaction: 50 mM citric acid (titrated with potassium phosphate to pH 5.0), 0.01% Tween-20 (pH 5.0 is an optimal condition for this enzyme assay) Assay buffer for Amplex Red reaction: Tris-HCl, pH 7.5 1536-well assay protocol for the alpha-glucosidase assay: (1) Add 2 ul/well alpha-glucosidase enzyme solution (4 nM final) (2) Add 23 nL compounds in DMSO solution. The final titration was 0.7 nM to 77 uM. (3) Add 1 ul of glycogen substrate solution (30 ug) (4) Incubate at 37 C for 40 min (5) Add 2 ul tris-HCl buffer with Amplex Red reagents (6) Incubate 45 min at room temperature. (7) Detect the assay plate in a ViewLux plate reader (PerkinElmer) with Ex=573 nm and Em=610nm. Keywords: Alpha-glucosidase, Pompe Disease, pharmacological chaperone, chaperone therapy, high throughput screening, alpha-glucosidase inhibitor, MLSMR, MLSCN, NIH Roadmap, qHTS and NCGC
Potency is read from the fitted curve at half-maximal effect.

Activity change, negative = inhibition, inactive:
Cc1ccc(Cn2c(CCCNC(=O)C3CCCCC3)nc3ccccc32)cc1 -13.5%
Cc1ccccc1-c1nc(CS(=O)(=O)CC(=O)Nc2cc(Cl)cc(Cl)c2)c(C)o1 -7.14%
Cc1ccc(Cl)cc1NC(=O)/C(C#N)=C\c1cn(Cc2ccc(F)cc2)c2ccccc12 6.62%
CC1=Nc2cc(C(=O)N3CCC(C)CC3)ccc2Sc2ccc(Cl)cc21 -8.37%
CNC(=S)Nc1ccc([N+](=O)[O-])cc1 1.96% [at 76.4 µM]
CCOC(=O)c1oc2ccc(S(=O)(=O)n3nc(-c4ccccc4OC)cc3N)cc2c1C 1.61%
COC(=O)c1cccc(Cn2nnc3sc4c(c3c2=O)CCC(C(C)(C)C)C4)c1 (stereo not drawn) 7.54%
CN(C(=O)CSc1nc2ccc(NC(=O)COc3ccccc3)cc2s1)c1ccccc1 -5.51%
O=C(Cc1c(Cl)cccc1Cl)NC1CC1 1.8% [at 76.4 µM]
O=C(Nc1ccccc1)Nc1ccc(C(F)(F)F)cn1 5.88% [at 76.4 µM]
COc1ccccc1CNC(=O)c1ccc(NC(=O)N2CC(C)Sc3ccccc32)cc1 (stereo not drawn) -7.96%
Cc1ccc(CSc2nc3cccnc3n2Cc2ccc(C(=O)NC3CC3)cc2)cc1 -6.11%
Cc1nn(C(C)C(=O)NCCc2ccccc2)c(=O)c2c1sc1ccccc12 (stereo not drawn) -10.3%
CCCn1c2ccccc2c2cnn(CC(=O)NCC3CCN(Cc4ccc(C)cc4)CC3)c(=O)c21 -3.9%
CCn1c2ccccc2c2cc(NC(=O)COC(=O)c3ccccc3Br)ccc21 11.5% [at 76.4 µM]
CCOC(=O)c1c(NC(=S)NC)sc2c1CCCC2 -1.18% [at 76.4 µM]
COc1ccc(CCNC(=O)c2cc(=O)c3c(C)cc(C)cc3o2)cc1OC 12.6%
COc1ccc2c(Sc3ccc(C)cc3)c(C(=O)NC(C)c3ccccc3)[nH]c2c1 (stereo not drawn) -10.9%
CCOC(=O)c1c(C)oc2ccc(N(C(=O)c3ccncc3)S(=O)(=O)c3ccc(CC)cc3)cc12 -5.49%
CCCOc1cccc(C(=O)Nc2cccc(NC(=O)c3ccc(C(C)(C)C)cc3)c2)c1 -11.6%
CCC1CCCCN1S(=O)(=O)c1ccc(NC(=O)c2cc(=O)c3ccccc3o2)cc1 (stereo not drawn) -6.07%
Cc1c(C)c2ccc(OCC(=O)N3CCC(C(=O)O)CC3)c(C)c2oc1=O 7.97%
CCOc1ccc(N(CC)S(=O)(=O)N2CCCC(C(=O)NCc3ccc(Cl)cc3)C2)cc1 (stereo not drawn) -6.48%
CCc1cccc(NC(=O)CN(C)S(=O)(=O)c2ccc3[nH]c4c(c3c2)CCCC4)c1 4.13%
O=C(CCc1ccccc1)NNC(=O)c1ccc(Br)cc1 10.6% [at 76.4 µM]
O=C(CNC(=O)C1COc2ccccc2O1)N/N=C/c1cc(Br)c(O)c(Br)c1 (stereo not drawn) 1.03% [at 76.4 µM]
Cc1ccsc1CN(C(=O)c1oc2ccc(Br)cc2c1C)C1CCS(=O)(=O)C1 (stereo not drawn) 4.76%
COc1cc2ccccc2cc1C(=O)Nc1ccc(N2CCOCC2)cc1 4.76% [at 76.4 µM]
CC(=O)Nc1ccc(S(=O)(=O)NNC(=O)CCc2ccccc2)cc1 -0.0961% [at 76.4 µM]
O=S(=O)(c1ccc(Br)cc1)c1nnn2c1nc(N1CCOCC1)c1sccc12 17.4%
CC(NC(=O)CCc1cn(Cc2ccccc2Cl)c2ccccc12)c1ccccc1 (stereo not drawn) -9.52%
CCn1c(SCC(=O)N/N=C/c2ccncc2)nc2ccccc21 0.69% [at 76.4 µM]
COC(=O)c1sccc1NC(=O)CCC1CCCC1 0.821% [at 76.4 µM]
O=C(Nc1nc2c(s1)CCCC2)c1ccccc1F -6.45%
COc1cc(Nc2nc(-c3ccc(OC)c(OC)c3)nc3ccccc23)cc(OC)c1 2.34%
Oc1ccc(Br)cc1/C=N/Nc1ccccn1 -5.32% [at 76.4 µM]
COc1ccc(C)cc1Nc1nc(-c2c(C)[nH]c3ccccc23)cs1 9.48% [at 76.4 µM]
CCn1cc(C(=O)NCCc2ccccc2)c(=O)c2cc(S(=O)(=O)N3CCCCCC3)ccc21 0.975%
O=S(=O)(NCCc1nnc2ccc(SCc3ccc(Cl)cc3Cl)nn12)c1ccccc1 -7.52%
Cc1cccc(NC(=O)N2CCC(CN3CCc4ccccc4C3)CC2)c1C 9.41%
Cc1c(C)c(C)c2[nH]c(=S)[nH]c2c1C 4.09% [at 76.4 µM]
CC(=O)C1(C)N(O)C(C)(C)C(c2cccs2)=[N+]1[O-] (stereo not drawn) 1.27% [at 76.4 µM]

Potency, active:
CCOC(=O)c1c(/N=C/c2cc(C)ccc2O)sc2c1CCC2 10 µM
Cn1c(SCC(=O)N/N=C/c2ccc(O)c(O)c2)nc2ccccc21 8.91 µM
Cc1c(CC(=O)N2CCN(C(=O)C3COc4ccccc4O3)CC2)c(=O)oc2c(O)c(O)ccc12 (stereo not drawn) 6.31 µM
CCCS(=O)(=O)Nc1c(C(=O)O)[nH]c2ccccc12 3.55 µM
Nc1ccc(-c2sc(N)nc2-c2ccccc2)cc1 14 µM
CCOc1ccc(-n2c(O)c(/C=N/Nc3nnc(C)c(=O)[nH]3)c3ccccc3c2=O)cc1 39.8 µM
CCN(CC)S(=O)(=O)c1cc([N+](=O)[O-])ccc1NNC(=O)Nc1ccccc1 28.2 µM
O=C(N/N=C/c1ccc(O)c(O)c1)C1c2ccccc2Oc2ccccc21 14.1 µM
Cc1ccc(S(=O)(=O)Nc2ccccc2CNc2c(C)n(C)n(-c3ccccc3)c2=O)cc1 28.2 µM
O=c1[nH]c(=S)[nH]c2[nH]c(=S)[nH]c12 39.8 µM
Cc1csc(NC(=O)NC2(C(F)(F)F)Oc3ccccc3O2)n1 8.84 µM
